From the supplement of paper PMC12297408
Counter-ions that a name gives are not always drawn.

Tested on: Plasmodium falciparum NF54/iGP1_RE9H ulg8 stage V gametocytes
Experiment: gametocyte viability (luciferase signal relative to DMSO control) (% of DMSO control); higher = less gametocytocidal activity, active = 50 or less
Conditions: exposure time: 72 h
Protocol: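 Synchronous P. falciparum NF54/iGP1_RE9H ulg8 mature stage V gametocytes (day 12) were exposed to Cayman Epigenetics Screening Library compounds at 10 µM or 1 µM for 72 h at 37 °C. Viability was read as RE9H luciferase bioluminescence, normalised to DMSO plate controls (100%); 50 µM methylene blue was the positive control.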

Row | SMILES | gametocyte viability (concentration: 1 µM) | gametocyte viability (concentration: 10 µM)
1 | COC(=O)/C=C/C(=O)N(O)CCCCNCc1ccc(COC(=O)Nc2cccc3ccccc23)cc1 [Methylstat (hydrate)] | 89.4 (inactive) | 32 (active)
2 | CC(C)N(CCCNC(=O)Nc1ccc(C(C)(C)C)cc1)C[C@H]1O[C@@H](n2ccc3c(N)ncnc32)[C@H](O)[C@@H]1O | 94.6 (inactive) | 94.1 (inactive)
3 | CC(C)(CNC(=O)c1cccc(-c2noc(C(F)(F)F)n2)c1)c1coc(-c2ccccc2)n1 | 90.2 (inactive) | 83.2 (inactive)
4 | CC(=O)Nc1ccc(NC(=S)NC(=O)c2ccc(C(C)(C)C)cc2)cc1 [Tenovin-1] | 81.3 (inactive) | 81.9 (inactive)
5 | CCC(=O)N1CCOc2c(cc(-c3ccc(OC)c(OC)c3)cc2OC[C@H]2CCCN(C)C2)C1 [I-CBP112 (hydrochloride)] | 84.5 (inactive) | 86.9 (inactive)
6 | CCCCCCCCOC(=O)C(O)CCC(=O)O (stereo not drawn) [Octyl-α-hydroxyglutarate] | 92.4 (inactive) | 95.4 (inactive)
7 | Cc1cc(C)c(CNC(=O)c2cc(-c3ccc(N4CCN(C)CC4)nc3)cc3c2c(C)cn3C(C)C)c(=O)[nH]1 | 78.5 (inactive) | 62.9 (inactive)
8 | COc1cc(-c2cn(C)c(=O)c3cnccc23)c(OC)cc1CN(C)C | 86.9 (inactive) | 85.8 (inactive)
9 | O=C(NN=Cc1c(O)ccc2ccccc12)c1ccncc1 | 84.7 (inactive) | 65.4 (inactive)
10 | Cc1cc(C)cc(C(=O)NOCCCCCC(=O)NO)c1 | 92.1 (inactive) | 64.9 (inactive)
